Structures are written as SMILES. Results filed as inconclusive are left out. The source made the active and inactive calls. How the source made its calls, unless noted: active means hit-call score of the fitted dose curve at least 0.9, where 1 is the maximum; inconclusive means response in the unintended direction; inactive means score below 0.9.

Chain of Estrogen receptor (Homo sapiens) (P03372 whole entry, looked up): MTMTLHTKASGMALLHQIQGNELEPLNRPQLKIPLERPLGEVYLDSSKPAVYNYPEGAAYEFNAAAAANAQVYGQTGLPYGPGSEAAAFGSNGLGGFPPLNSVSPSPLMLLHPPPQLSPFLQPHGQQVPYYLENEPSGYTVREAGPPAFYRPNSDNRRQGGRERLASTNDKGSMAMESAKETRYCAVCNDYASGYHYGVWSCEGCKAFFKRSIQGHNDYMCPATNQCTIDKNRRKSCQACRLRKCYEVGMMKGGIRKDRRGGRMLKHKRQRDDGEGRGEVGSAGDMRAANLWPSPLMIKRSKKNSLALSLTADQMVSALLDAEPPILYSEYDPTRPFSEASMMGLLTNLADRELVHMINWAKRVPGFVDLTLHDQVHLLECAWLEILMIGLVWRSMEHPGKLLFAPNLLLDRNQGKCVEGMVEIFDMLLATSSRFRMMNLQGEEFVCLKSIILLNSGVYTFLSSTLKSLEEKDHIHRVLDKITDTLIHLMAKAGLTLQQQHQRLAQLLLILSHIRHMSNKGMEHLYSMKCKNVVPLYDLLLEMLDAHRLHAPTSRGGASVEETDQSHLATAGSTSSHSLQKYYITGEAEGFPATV

The target of the first assay is Estrogen receptor beta (Homo sapiens) (UniProt Q92731). The experiment in a line: OT_ER_ERbERb_1440: Odyssey Thera (OT) 24-hour HEK293T Protein-Complementation Assay for Estrogen Receptor-beta/-beta Homodimer (AID 2283380).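 Further: scored as signal increase over DMSO baseline for both agonists and antagonists.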 Put shortly: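 HEK293T cells stably expressing ER beta LBD (aa 310-547) homodimer fragment-complementation reporter, dosed 24 h. Cells formaldehyde-fixed, Draq5-stained; gain in nuclear (agonist) or nuclear plus cytoplasmic (antagonist) fluorescence versus DMSO read by laser scanning cytometry.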
Chain of Estrogen receptor beta (Homo sapiens) (Q92731 whole entry, looked up, the tested form may be a part): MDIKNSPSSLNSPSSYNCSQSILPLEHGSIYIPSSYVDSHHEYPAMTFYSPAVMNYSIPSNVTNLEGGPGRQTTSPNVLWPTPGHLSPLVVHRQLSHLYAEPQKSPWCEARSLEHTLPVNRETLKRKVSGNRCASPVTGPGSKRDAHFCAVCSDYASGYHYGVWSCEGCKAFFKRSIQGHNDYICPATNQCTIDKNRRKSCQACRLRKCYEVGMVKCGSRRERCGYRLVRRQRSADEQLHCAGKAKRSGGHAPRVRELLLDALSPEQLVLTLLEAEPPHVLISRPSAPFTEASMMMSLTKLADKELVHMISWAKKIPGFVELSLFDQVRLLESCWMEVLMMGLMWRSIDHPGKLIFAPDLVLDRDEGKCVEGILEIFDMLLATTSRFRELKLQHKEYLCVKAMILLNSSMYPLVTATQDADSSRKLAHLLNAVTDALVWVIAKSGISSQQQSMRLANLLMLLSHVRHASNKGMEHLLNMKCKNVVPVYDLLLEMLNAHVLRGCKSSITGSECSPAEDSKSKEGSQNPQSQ
For the compound `CCCC(O)C(CC)CO` (stereo not given), the outcome was inactive.

With `CCCO`, the compound was called inactive.

A word on the AC50: it is the concentration giving half of the maximal activity seen. Regarding `CCCc1ccc(O)cc1`, the half-maximal activity concentration (AC50) was 46.5 µM (active).

In the case of `CCCCOCCOCCOCCO`, the compound was called inactive.

In the case of `CNC(=C[N+](=O)[O-])NCCSCc1ccc(CN(C)C)o1`, the call was inactive.

With `CCCC[N+](C)(CCCC)CCCC`, the compound was classed as inactive.

In the case of `CC(C)CCCC(C)(C)O`, the call was inactive.

For `c1ccc(Cc2ccccc2)cc1`, the result was inactive.

`CC(=O)c1ccc(O)cc1`: the compound was classed as inactive.

Consider `COc1ccc2[nH]cc(CCNC(C)=O)c2c1`, for which the call was inactive.

As for `c1ccc(OCCOc2ccccc2)cc1`, the result was inactive.

For `CCCCOCCOCCO`, the call was inactive.

As to `NC(=O)c1cccnc1`, the compound was classed as inactive.

As to `CCCCCCCCCO`, the compound was classed as inactive.

As to `CCCCCCCCCCO[C@@H]1O[C@H](CO)[C@@H](O)[C@H](O)[C@H]1O`, the compound was called inactive.

As to `O=C(O)CS`, the compound was called inactive.

On to `CCCC1CCC(=O)CC1`, for which the outcome was inactive.

As for `COC(=O)c1ccc(C(=O)OC)cc1`, the compound was called inactive.

As for `CCCc1ccc(N)cc1`, the outcome was inactive.

As to `CCCCCCCC(=O)N(C)C`, the result was inactive.

As to `CCC(C)COC(=O)CC(C)C` (stereo not given), the call was inactive.

As for `C=CCCCCCCCCC(=O)OCC`, the outcome was inactive.

As for `CCC(C)C1CCCCC1=O` (stereo not given), the compound was classed as inactive.

For `[Na+]`, the call was inactive.

In another assay the target is Estrogen receptor (Homo sapiens) (UniProt P03372). The assay is described as follows: OT_ERa_GFPERaERE_0480: Odyssey Thera (OT) 8-hour HeLa Transcription Induction Assay for Estrogen Receptor (AID 2283381; active means hit-call score of the fitted dose curve at least 0.9, where 1 is the maximum; inactive means score below 0.9). The method in brief:
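Fluorescent reporter signal, imaged by microscopy and scored with image-analysis algorithms, was taken 8 h after chemical dosing of HeLa cells; activity was fitted upward relative to DMSO.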
For the compound `CCCC(O)C(CC)CO` (stereo not given), the compound was called inactive.

`O=Cc1ccccc1O`: the result was inactive.

Turning to `C=C(C)C(=O)OCCC(C)OC(=O)C(=C)C` (stereo not given), the result was inactive.

As for `CCCO`, the compound was classed as inactive.

For the compound `CCCc1ccc(O)cc1`, the compound was classed as inactive.

Regarding `C1=COCCC1`, the compound was called inactive.

`CCCCOCCOCCOCCO`: the call was inactive.

Turning to `CNC(=C[N+](=O)[O-])NCCSCc1ccc(CN(C)C)o1`, the call was inactive.

Take `COc1ccc(OC)cc1`: the result was inactive.

Regarding `CC(C)CCCC(C)(C)O`, the result was inactive.

For the compound `c1ccc(Cc2ccccc2)cc1`, the compound was called inactive.

Turning to `CC(=O)N(C)C`, the compound was called inactive.

`CC(O)CNCC(C)O` (stereo not given): the AC50 was 29.8 µM (active).

Take `CC(=O)c1ccc(O)cc1`: the compound was classed as inactive.

Regarding `CC(C)(C)C1CCC(O)CC1` (stereo not given), the outcome was inactive.

In the case of `COc1ccc2[nH]cc(CCNC(C)=O)c2c1`, the compound was classed as inactive.

As to `c1ccc(OCCOc2ccccc2)cc1`, the compound was classed as inactive.

On to `CCCCOCCOCCO`, for which the outcome was inactive.

`CC1=CCC(C(C)C)=CC1`: the compound was called inactive.

`CC(=O)OC(C)(C)C1CC=C(C)CC1` (stereo not given): the result was inactive.

For `CCCCCC1C(=O)CCC1CC(=O)OC` (stereo not given), the outcome was inactive.

Regarding `NC(=O)c1cccnc1`, the result was inactive.

In the case of `CCCCCCCCCO`, the compound was called inactive.

`CCCCCCCCCCO[C@@H]1O[C@H](CO)[C@@H](O)[C@H](O)[C@H]1O`: the call was inactive.

`OC[C@@H](O)[C@H](O)[C@@H](O)[C@@H](O)CO`: the call was inactive.

`O=C(O)CS`: the compound was classed as inactive.

For `CCCC1CCC(=O)CC1`, the outcome was inactive.

As to `COC(=O)c1ccc(C(=O)OC)cc1`, the result was inactive.

For `CCCc1ccc(N)cc1`, the compound was classed as inactive.

With `CCCCCCCCOC(C)=O`, the compound was called inactive.

Take `c1coc(CNc2ncnc3nc[nH]c23)c1`: the compound was classed as inactive.

Consider `CCCCCCCC(=O)N(C)C`, for which the outcome was inactive.

Regarding `CCC(C)COC(=O)CC(C)C` (stereo not given), the result was inactive.

Consider `C=CCCCCCCCCC(=O)OCC`, for which the compound was classed as inactive.

For `O=C(O)c1ccccc1O`, the outcome was inactive.

Take `CCC(C)C1CCCCC1=O` (stereo not given): the compound was classed as inactive.

Take `NC(N)=S`: the result was inactive.

Regarding `Cc1cccc(C)c1`, the compound was classed as inactive.

As to `[Na+]`, the call was inactive.

A further assay has the same target. The experiment in a line: OT_ERa_GFPERaERE_0120: Odyssey Thera (OT) 2-hour HeLa Transcription Induction Assay for Estrogen Receptor (AID 2283382). The method in brief: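 HeLa, 384-well, 2 h chemical exposure; GFP reporter induction (ERE), fluorescence microscopy; high content image analysis; positive fitting direction vs DMSO.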
Regarding `CCCC(O)C(CC)CO` (stereo not given), the compound was classed as inactive.

On to `O=Cc1ccccc1O`, for which the compound was called inactive.

Regarding `C=C(C)C(=O)OCCC(C)OC(=O)C(=C)C` (stereo not given), the result was inactive.

Consider `CCCO`, for which the call was inactive.

Consider `CCCc1ccc(O)cc1`, for which the result was inactive.

For the compound `C1=COCCC1`, the compound was classed as inactive.

For `CCCCOCCOCCOCCO`, the outcome was inactive.

`CNC(=C[N+](=O)[O-])NCCSCc1ccc(CN(C)C)o1`: the call was inactive.

For the compound `COc1ccc(OC)cc1`, the call was inactive.

In the case of `CC(C)CCCC(C)(C)O`, the compound was classed as inactive.

`c1ccc(Cc2ccccc2)cc1`: the AC50 is 7.03 µM (active).

Turning to `CC(=O)N(C)C`, the compound was called inactive.

On to `CC(O)CNCC(C)O` (stereo not given), for which the compound was classed as inactive.

As for `CC(=O)c1ccc(O)cc1`, the outcome was inactive.

Consider `CC(C)(C)C1CCC(O)CC1` (stereo not given), for which the result was inactive.

Take `COc1ccc2[nH]cc(CCNC(C)=O)c2c1`: the outcome was inactive.

Regarding `c1ccc(OCCOc2ccccc2)cc1`, the compound was called inactive.

Take `CCCCOCCOCCO`: the compound was called inactive.

Turning to `CC1=CCC(C(C)C)=CC1`, the compound was called inactive.

In the case of `CC(=O)OC(C)(C)C1CC=C(C)CC1` (stereo not given), the compound was classed as inactive.

For `CCCCCC1C(=O)CCC1CC(=O)OC` (stereo not given), the compound was called inactive.

On to `NC(=O)c1cccnc1`, for which the compound was classed as inactive.

For the compound `CCCCCCCCCO`, the compound was classed as inactive.

Take `CCCCCCCCCCO[C@@H]1O[C@H](CO)[C@@H](O)[C@H](O)[C@H]1O`: the compound was called inactive.

`OC[C@@H](O)[C@H](O)[C@@H](O)[C@@H](O)CO`: the outcome was inactive.

Take `O=C(O)CS`: the result was inactive.

Turning to `CCCC1CCC(=O)CC1`, the compound was called inactive.

Take `COC(=O)c1ccc(C(=O)OC)cc1`: the compound was classed as inactive.

Turning to `CCCc1ccc(N)cc1`, the call was inactive.

Regarding `CCCCCCCCOC(C)=O`, the result was inactive.

For `c1coc(CNc2ncnc3nc[nH]c23)c1`, the outcome was inactive.

As to `CCCCCCCC(=O)N(C)C`, the compound was classed as inactive.

As to `CCC(C)COC(=O)CC(C)C` (stereo not given), the outcome was inactive.

Consider `C=CCCCCCCCCC(=O)OCC`, for which the outcome was inactive.

For `O=C(O)c1ccccc1O`, the call was inactive.

`CCC(C)C1CCCCC1=O` (stereo not given): the compound was called inactive.

Take `NC(N)=S`: the result was inactive.

Consider `Cc1cccc(C)c1`, for which the call was inactive.

In the case of `[Na+]`, the outcome was inactive.

The target in a further assay is Retinoic acid receptor RXR-alpha (Homo sapiens) (UniProt P19793). The assay is described as follows: OT_NURR1_NURR1RXRa_0480: Odyssey Thera (OT) 8-hour HEK293T Protein Complementation Assay for Nurr1/retinoid X receptor (RXR) (AID 2283385). Put shortly: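 8 h compound exposure, HEK293T; Nurr1/RXRα fragment complementation; fluorescence intensity; positive fitting direction vs DMSO baseline.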
Chain of Retinoic acid receptor RXR-alpha (Homo sapiens) (P19793 whole entry, looked up, the tested form may be a part): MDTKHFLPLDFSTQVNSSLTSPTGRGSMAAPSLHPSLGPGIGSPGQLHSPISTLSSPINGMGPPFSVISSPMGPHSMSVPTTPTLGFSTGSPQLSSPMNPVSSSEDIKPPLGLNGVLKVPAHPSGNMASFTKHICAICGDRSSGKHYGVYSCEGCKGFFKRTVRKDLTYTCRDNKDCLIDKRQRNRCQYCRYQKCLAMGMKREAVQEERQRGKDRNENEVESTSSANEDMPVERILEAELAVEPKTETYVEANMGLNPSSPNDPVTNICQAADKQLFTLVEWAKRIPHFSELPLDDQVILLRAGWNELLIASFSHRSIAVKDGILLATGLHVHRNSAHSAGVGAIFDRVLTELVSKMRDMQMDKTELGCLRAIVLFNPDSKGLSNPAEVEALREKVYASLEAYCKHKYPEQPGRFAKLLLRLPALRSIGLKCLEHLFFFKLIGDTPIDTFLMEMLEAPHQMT
As to `C=C(C)C(=O)OCCC(C)OC(=O)C(=C)C` (stereo not given), the compound was called inactive.

Turning to `CCCO`, the outcome was inactive.

As for `CCCc1ccc(O)cc1`, the result was inactive.

For the compound `C1=COCCC1`, the result was inactive.

Turning to `CCCCOCCOCCOCCO`, the call was inactive.

`CNC(=C[N+](=O)[O-])NCCSCc1ccc(CN(C)C)o1`: the result was inactive.

For the compound `COc1ccc(OC)cc1`, the outcome was inactive.

As for `CC(C)CCCC(C)(C)O`, the result was inactive.

For the compound `c1ccc(Cc2ccccc2)cc1`, the outcome was inactive.

For the compound `CC(=O)c1ccc(O)cc1`, the outcome was inactive.

For `c1ccc(OCCOc2ccccc2)cc1`, the compound was called inactive.

`CC1=CCC(C(C)C)=CC1`: the call was inactive.

Take `CCCCCC1C(=O)CCC1CC(=O)OC` (stereo not given): the call was inactive.

As for `NC(=O)c1cccnc1`, the compound was classed as inactive.

Take `CCCCCCCCCO`: the call was inactive.

On to `CCCCCCCCCCO[C@@H]1O[C@H](CO)[C@@H](O)[C@H](O)[C@H]1O`, for which the call was inactive.

Regarding `OC[C@@H](O)[C@H](O)[C@@H](O)[C@@H](O)CO`, the result was inactive.

Regarding `O=C(O)CS`, the call was inactive.

On to `CCCC1CCC(=O)CC1`, for which the compound was called inactive.

Consider `COC(=O)c1ccc(C(=O)OC)cc1`, for which the compound was called inactive.

As to `CCCc1ccc(N)cc1`, the outcome was inactive.

Consider `CCCCCCCCOC(C)=O`, for which the result was inactive.

As to `CCCCCCCC(=O)N(C)C`, the result was inactive.

For `CCC(C)COC(=O)CC(C)C` (stereo not given), the outcome was inactive.

Take `C=CCCCCCCCCC(=O)OCC`: the outcome was inactive.

Turning to `O=C(O)c1ccccc1O`, the compound was called inactive.

`CCC(C)C1CCCCC1=O` (stereo not given): the call was inactive.

`NC(N)=S`: the outcome was inactive.

(Values after PubChem BioAssay (EPA / NIEHS).)
